As a reminder, the AC50 is the concentration at which the activity in the assay is half-maximal.

For test [1], the system named is Sodium/Iodide Symporter (NIS), SLC5A5 (gene 6528). The test can be described thus: CPHEA_Stoker_NIS_Inhibition_RAIU: CPHEA's Radioactive Iodide Uptake (RAIU) Assay for Sodium/Iodide Symporter (NIS) Inhibition, Stoker and Laws Labs (AID 2283841). The essentials: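 hNIS-HEK293T-EPA cells incubated 2 h at room temperature with compound (0.001–100 uM, 0.5% DMSO) and 329 pM final 125I in HBSS/10 mM HEPES, pH 7.4. Intracellular 125I counted; normalised to DMSO maximal uptake, triplicate, three biological replicates.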

Test [2] can be described thus: CPHEA_Stoker_NIS_Cytotoxicity: Cytotoxicity Assessment for CPHEA's Radioactive Iodide Uptake (RAIU) Assay for Sodium/Iodide Symporter (NIS) Inhibition, Stoker and Laws Labs (AID 2283897). Put shortly:
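hNIS-HEK293T-EPA cells, human NIS expressed in HEK293T, treated 2 h with chemicals (0.001–100 uM, 0.5% final DMSO). ATP content read by CellTiter-Glo luminescence; loss of signal analysed relative to DMSO.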

Test [3] has as its target Peroxisome proliferator-activated receptor gamma (Homo sapiens) (UniProt P37231). Description: ATG_hPPARg_XSP2: Attagene TRANS-FACTORIAL Multi-Species (XSP2) HepG2 Assay for human Peroxisome Proliferator-activated Receptor gamma (PPARg) (AID 2283829).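 Note: actives raise reporter mRNA above DMSO so AC50 reflects PPARg activation.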 Put shortly: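 HepG2 cells transiently transfected with multiplexed GAL4-UAS reporter units for chimeric NR-Gal4 receptors, dosed 24 h. Reporter mRNA quantified by RT-PCR, 6-FAM labeling, HpaI digestion and capillary electrophoresis; gain-of-signal fitted against DMSO baseline.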

For test [4], the target named is mouse Peroxisome Proliferator-activated Receptor gamma (PPARg), Pparg (gene 19016) (UniProt P37238). Description: ATG_mPPARg_XSP2: Attagene TRANS-FACTORIAL Multi-Species (XSP2) HepG2 Assay for mouse Peroxisome Proliferator-activated Receptor gamma (PPARg) (AID 2283830).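 Note: hits are gains in reporter mRNA above DMSO so AC50 marks activation.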 Put shortly: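 Multiplexed TRANS reporter readout: after 24 h chemical exposure of transfected HepG2 cells (with 3 nM 6-alpha-fluorotestosterone, 1.5 nM norgestrel present), RNA reverse-transcribed, amplified, 6-FAM-labelled and resolved by capillary electrophoresis; mouse PPARg-Gal4 induction scored against DMSO.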
Chain of mouse Peroxisome Proliferator-activated Receptor gamma (PPARg), Pparg (gene 19016) (P37238 whole entry, looked up, the tested form may be a part): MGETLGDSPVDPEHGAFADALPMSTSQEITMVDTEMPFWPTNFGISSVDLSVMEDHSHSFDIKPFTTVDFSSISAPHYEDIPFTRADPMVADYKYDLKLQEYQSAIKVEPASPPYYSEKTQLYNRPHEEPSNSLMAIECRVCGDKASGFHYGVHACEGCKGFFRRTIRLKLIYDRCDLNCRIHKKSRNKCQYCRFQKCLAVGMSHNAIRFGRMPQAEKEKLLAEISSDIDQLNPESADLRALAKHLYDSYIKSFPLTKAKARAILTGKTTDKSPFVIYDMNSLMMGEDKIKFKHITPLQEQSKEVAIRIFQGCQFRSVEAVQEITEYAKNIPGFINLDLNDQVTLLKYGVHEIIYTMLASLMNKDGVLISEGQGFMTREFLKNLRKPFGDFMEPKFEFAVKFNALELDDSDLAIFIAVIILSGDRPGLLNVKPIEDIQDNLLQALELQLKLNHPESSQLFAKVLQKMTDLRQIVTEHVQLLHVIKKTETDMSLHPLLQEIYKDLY

Test [5] has as its target zebrafish Thyroid Hormone Receptor alpha (TRa), thraa (gene 30670) (UniProt Q98867). The test can be described thus: ATG_zfTRa_XSP2: Attagene TRANS-FACTORIAL Multi-Species (XSP1) HepG2 Assay for zebrafish Thyroid Hormone Receptor alpha (TRa) (AID 2283832).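 Note: actives raise zebrafish TRa-Gal4 reporter transcript above DMSO baseline.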 The essentials: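 Readout is reporter mRNA induction, quantified by RT-PCR and capillary electrophoresis with fluorescent labelling, after 24 h compound exposure of transiently transfected HepG2 cells carrying NR-Gal4 chimera reporters. Activity fitted upward relative to DMSO.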

The subject of test [6] is zebrafish Peroxisome Proliferator-activated Receptor gamma (PPARg), gene 557037. The test can be described thus: ATG_zfPPARg_XSP2: Attagene TRANS-FACTORIAL Multi-Species (XSP2) HepG2 Assay for zebrafish Peroxisome Proliferator-activated Receptor gamma (PPARg) (AID 2283833).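 Note: actives increase reporter signal over DMSO so AC50 reflects activation.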 The essentials: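 HepG2 cells transiently transfected with GAL4-UAS reporter units expressing a zebrafish PPARg–GAL4 chimera; compound exposure 24 h. Reporter mRNA quantified by RT-PCR with fluorescent labelling and capillary electrophoresis; gain of signal fitted relative to DMSO baseline.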

Test [7] has as its system turtle Thyroid Hormone Receptor, alpha (TRa), gene 101949057. The test can be described thus: ATG_trTRa_XSP2: Attagene TRANS-FACTORIAL Multi-Species (XSP1) HepG2 Assay for turtle Thyroid Hormone Receptor, alpha (TRa) (AID 2283834).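 Note: hits raise reporter mRNA over the DMSO baseline so AC50 marks activators.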 The essentials:
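HepG2 cells transiently transfected with multiplexed GAL4-UAS reporter units expressing chimeric NR-Gal4 proteins were dosed for 24 hours. Reporter mRNA was quantified by RT-PCR with 6-FAM labelling and capillary electrophoresis, gain of signal scored against DMSO.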

A short description of test [8]: ATG_M_61_XSP2: Attagene TRANS-FACTORIAL Multi-Species (XSP2) HepG2 Assay for M61 Transcription Factor (Internal Marker) (AID 2283835; active = hit-call score of the fitted dose curve at least 0.9, where 1 is the maximum; inactive = score below 0.9;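 note: active means a rise in signal above the DMSO baseline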). Put shortly: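 Internal background marker, read as RT-PCR/capillary-electrophoresis reporter mRNA 24 h post-dose in transiently transfected HepG2 cells. Androgen receptor stimulated with 3 nM 6-alpha-fluorotestosterone plus 1.5 nM norgestrel; gain of signal versus DMSO analysed.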

Test [9] addresses zebrafish Thyroid Hormone Receptor beta (TRb), thrb (gene 30607) (UniProt Q9PVE4). The test can be described thus: ATG_zfTRb_XSP2: Attagene TRANS-FACTORIAL Multi-Species (XSP1) HepG2 Assay for zebrafish Thyroid Hormone Receptor beta (TRb) (AID 2283836). The essentials:
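Reporter transcripts were measured by RT-PCR with fluorescent primer extension and capillary electrophoresis, 24 h after chemical dosing of transiently transfected HepG2 cells. Activity was scored as upward signal versus DMSO baseline.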

Test [10] can be described thus: ATG_XTT_Cytotoxicity_XSP2: Cytotoxicity Assessment in the Attagene TRANS-FACTORIAL Multi-Species (XSP2) HepG2 Assay (AID 2283837). Put shortly: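 XTT-based cell number read-out in human HepG2 liver cells carrying transfected reporter units, measured 24 h after chemical dosing. Activity is signal loss versus DMSO baseline.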
Test [11] deals with human Thyroid hormone Receptor alpha (TRa), THRA (gene 7067) (UniProt P10827). Description: ATG_hTRa_XSP2: Attagene TRANS-FACTORIAL Multi-Species (XSP2) HepG2 Assay for human Thyroid hormone Receptor alpha (TRa) (AID 2283838). The essentials: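 Gain-of-signal in reporter mRNA, relative to DMSO, after 24 h dosing of transfected HepG2; quantitation by RT-PCR fragment analysis on capillary electrophoresis.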
Chain of human Thyroid hormone Receptor alpha (TRa), THRA (gene 7067) (P10827 whole entry, looked up, the tested form may be a part): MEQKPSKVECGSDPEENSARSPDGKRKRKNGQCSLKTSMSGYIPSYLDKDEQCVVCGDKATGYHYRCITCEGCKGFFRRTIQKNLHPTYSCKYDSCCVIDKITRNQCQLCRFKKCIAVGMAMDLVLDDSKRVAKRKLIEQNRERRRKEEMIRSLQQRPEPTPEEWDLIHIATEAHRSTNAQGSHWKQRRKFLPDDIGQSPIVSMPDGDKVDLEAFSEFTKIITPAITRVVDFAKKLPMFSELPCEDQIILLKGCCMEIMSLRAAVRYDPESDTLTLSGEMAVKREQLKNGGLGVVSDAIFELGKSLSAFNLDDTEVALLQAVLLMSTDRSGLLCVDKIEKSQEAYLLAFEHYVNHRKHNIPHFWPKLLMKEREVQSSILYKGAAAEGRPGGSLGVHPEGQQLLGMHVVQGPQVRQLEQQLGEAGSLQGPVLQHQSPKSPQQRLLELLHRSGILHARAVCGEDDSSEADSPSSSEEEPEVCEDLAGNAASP

Test [12] concerns the target frog Thyroid hormone Receptor alpha (TRa), thra-a (gene 397942) (UniProt P15204). Description: ATG_frTRa_XSP2: Attagene TRANS-FACTORIAL Multi-Species (XSP2) HepG2 Assay for frog Thyroid hormone Receptor alpha (TRa) (AID 2283839). The essentials:
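HepG2 cells transiently transfected with multiplexed GAL4-UAS reporter units expressing chimeric frog TRα-Gal4; reporter mRNA read 24 h after dosing by RT-PCR, FAM-labelled primer extension, HpaI digest and capillary electrophoresis. Gain of signal fitted versus DMSO.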

The target of test [13] is human Thyroid hormone Receptor beta (TRb), THRB (gene 7068) (UniProt P10828). Description: ATG_hTRb_XSP2: Attagene TRANS-FACTORIAL Multi-Species (XSP2) HepG2 Assay for human Thyroid hormone Receptor beta (TRb) (AID 2283840).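 Note: actives raise reporter mRNA so potency reflects agonist-like gain of signal.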 Put shortly:
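HepG2 cells were transiently transfected with GAL4-UAS multiplexed reporter units expressing chimeric NR-Gal4 proteins, dosed 24 h; reporter mRNA was quantified by RT-PCR, fluorescent labeling, HpaI digestion and capillary electrophoresis, fitted for gain of signal versus DMSO.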

A short description of test [14]: CEETOX_H295R_11DCORT_noMTC: CeeTox H295R High-throughput Steroidogenesis Assay for 11-Deoxycortisol (11DCORT), maximum tolerated concentration (MTC) filtered results only (AID 2283911; active = hit-call score of the fitted dose curve at least 0.9, where 1 is the maximum; inactive = score below 0.9). To be noted: actives raise or lower the signal. The essentials:
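HPLC-MS/MS read-out of 11-deoxycortisol after MTBE extraction of H295R medium. Cells: forskolin 10 uM pre-stimulation 48 h, chemical 48 h, 0.1% DMSO final. Bidirectional fit vs DMSO baseline; no MTC filtering.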

Test [15] in a line: CEETOX_H295R_OHPREG_noMTC: CeeTox H295R High-throughput Steroidogenesis Assay for OH-Pregnenolone (OHPREG), maximum tolerated concentration (MTC) filtered results only (AID 2283912; active = hit-call score of the fitted dose curve at least 0.9, where 1 is the maximum; inactive = score below 0.9). To be noted: actives raise or lower the signal. The essentials:
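Medium 17alpha-hydroxypregnenolone quantified by reverse-phase HPLC-MS/MS after 48 h chemical exposure of forskolin-prestimulated (10 uM, 48 h) H295R, 0.1% DMSO final. Fitting bidirectional relative to DMSO; no maximum-tolerated-concentration filtering applied.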

Test [16] in a line: CEETOX_H295R_OHPROG_noMTC: CeeTox H295R High-throughput Steroidogenesis Assay for OH-Progesterone (OHPROG), maximum tolerated concentration (MTC) filtered results only (AID 2283914; active = hit-call score of the fitted dose curve at least 0.9, where 1 is the maximum; inactive = score below 0.9). To be noted: actives raise or lower the signal. Put shortly: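 After 48 h forskolin (10 uM) prestimulation, H295R adrenal cells received test chemical in 0.1% DMSO for 48 h. Medium 17alpha-hydroxyprogesterone was MTBE-extracted and measured by HPLC-MS/MS; gain or loss relative to DMSO, no MTT-based MTC filtering.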

The nature of test [17]: CEETOX_H295R_CORTISOL_noMTC: CeeTox H295R High-throughput Steroidogenesis Assay for Cortisol, maximum tolerated concentration (MTC) filtered results only (AID 2283916; active = hit-call score of the fitted dose curve at least 0.9, where 1 is the maximum; inactive = score below 0.9). To be noted: actives raise or lower the signal. The essentials:
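Cortisol secretion measured by LC-MS/MS after 48 h chemical treatment (final 0.1% DMSO) of forskolin-primed (10 uM, 48 h) H295R cells; gain or loss fitted relative to DMSO, without maximum-tolerated-concentration filtering.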

Test [18] can be described thus: ATG_M_32_XSP2: Attagene TRANS-FACTORIAL Multi-Species (XSP2) HepG2 Assay for M19 Transcription Factor (Internal Marker) (AID 2283826). Put shortly:
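HepG2 cells transiently transfected with GAL4-UAS reporter transcription units, dosed with compound for 24 h in presence of 3 nM 6-alpha-fluorotestosterone and 1.5 nM norgestrel; reporter mRNA quantified by RT-PCR, FAM labelling, HpaI digestion and capillary electrophoresis.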

Test [19] has as its target Nuclear receptor subfamily 1 group I member 2 (Mus musculus) (UniProt O54915). The test can be described thus: ATG_mPXR_XSP2: Attagene TRANS-FACTORIAL Multi-Species (XSP1) HepG2 Assay for mouse Pregnane X Receptor (PXR) (AID 2283831). The essentials: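 HepG2 cells transiently transfected with GAL4-UAS reporter units expressing chimeric NR-GAL4 proteins; reporter mRNA measured 24 h after dosing by RT-PCR with 6-FAM labelling and capillary electrophoresis, gain of signal relative to DMSO.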

The target in test [20] is Estrogen receptor (Homo sapiens) (UniProt P03372). The test can be described thus: ATG_hERa_XSP2: Attagene TRANS-FACTORIAL Multi-Species (XSP2) HepG2 Assay for human Estrogen Receptor (ERa) (AID 2283827). The essentials:
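Trans-activation of exogenous human ERa-Gal4 chimera read in HepG2 as reporter transcript after 24 h exposure; medium included 3 nM 6-alpha-fluorotestosterone and 1.5 nM norgestrel. Quantified by RT-PCR with capillary electrophoresis, positive-direction fitting against DMSO.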

Inconclusive results are not listed. More than one record can exist for a structure, and the calls need not agree. Active and inactive are the calls of the source. Rule for the calls, unless noted: active = hit-call score of the fitted dose curve at least 0.9, where 1 is the maximum; inconclusive = response in the unintended direction; inactive = score below 0.9.

Chain of Nuclear receptor subfamily 1 group I member 2 (Mus musculus) (O54915 whole entry, looked up, the tested form may be a part): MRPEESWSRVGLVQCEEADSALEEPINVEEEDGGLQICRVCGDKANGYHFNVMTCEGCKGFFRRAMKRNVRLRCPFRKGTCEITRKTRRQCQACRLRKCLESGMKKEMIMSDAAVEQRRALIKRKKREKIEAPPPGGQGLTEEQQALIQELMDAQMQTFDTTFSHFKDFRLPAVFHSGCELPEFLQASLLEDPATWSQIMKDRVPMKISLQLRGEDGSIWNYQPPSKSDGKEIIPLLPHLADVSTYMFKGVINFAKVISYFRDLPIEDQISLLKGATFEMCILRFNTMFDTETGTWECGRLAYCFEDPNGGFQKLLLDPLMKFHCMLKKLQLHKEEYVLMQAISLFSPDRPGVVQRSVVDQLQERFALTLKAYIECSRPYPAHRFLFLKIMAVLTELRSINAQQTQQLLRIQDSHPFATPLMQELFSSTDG
Chain of frog Thyroid hormone Receptor alpha (TRa), thra-a (gene 397942) (P15204 whole entry, looked up, the tested form may be a part): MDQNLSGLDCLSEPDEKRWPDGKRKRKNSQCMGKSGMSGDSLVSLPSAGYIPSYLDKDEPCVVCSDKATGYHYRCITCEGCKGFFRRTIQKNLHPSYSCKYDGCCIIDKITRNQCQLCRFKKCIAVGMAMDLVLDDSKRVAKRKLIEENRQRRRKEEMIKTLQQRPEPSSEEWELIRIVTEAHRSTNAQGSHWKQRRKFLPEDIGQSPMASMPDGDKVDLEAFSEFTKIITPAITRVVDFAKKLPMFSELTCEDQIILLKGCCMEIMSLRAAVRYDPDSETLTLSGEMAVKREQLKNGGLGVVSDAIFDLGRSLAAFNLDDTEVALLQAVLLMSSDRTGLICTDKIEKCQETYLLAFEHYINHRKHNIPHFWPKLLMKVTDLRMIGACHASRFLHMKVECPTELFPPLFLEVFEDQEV
Chain of human Thyroid hormone Receptor beta (TRb), THRB (gene 7068) (P10828 whole entry, looked up, the tested form may be a part): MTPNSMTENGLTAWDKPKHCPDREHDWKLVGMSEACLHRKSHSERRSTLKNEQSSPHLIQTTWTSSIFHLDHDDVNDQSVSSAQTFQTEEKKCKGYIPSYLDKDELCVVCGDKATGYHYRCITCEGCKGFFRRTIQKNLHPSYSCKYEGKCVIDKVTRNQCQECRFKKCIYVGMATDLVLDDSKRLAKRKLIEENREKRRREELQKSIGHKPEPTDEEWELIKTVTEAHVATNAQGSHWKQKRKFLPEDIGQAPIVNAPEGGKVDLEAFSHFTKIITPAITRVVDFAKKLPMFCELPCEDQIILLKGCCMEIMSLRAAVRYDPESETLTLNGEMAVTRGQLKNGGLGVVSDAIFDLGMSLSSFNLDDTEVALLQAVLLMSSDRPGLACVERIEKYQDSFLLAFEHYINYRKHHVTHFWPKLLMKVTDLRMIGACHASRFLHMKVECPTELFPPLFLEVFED
Chain of zebrafish Thyroid Hormone Receptor beta (TRb), thrb (gene 30607) (Q9PVE4 whole entry, looked up): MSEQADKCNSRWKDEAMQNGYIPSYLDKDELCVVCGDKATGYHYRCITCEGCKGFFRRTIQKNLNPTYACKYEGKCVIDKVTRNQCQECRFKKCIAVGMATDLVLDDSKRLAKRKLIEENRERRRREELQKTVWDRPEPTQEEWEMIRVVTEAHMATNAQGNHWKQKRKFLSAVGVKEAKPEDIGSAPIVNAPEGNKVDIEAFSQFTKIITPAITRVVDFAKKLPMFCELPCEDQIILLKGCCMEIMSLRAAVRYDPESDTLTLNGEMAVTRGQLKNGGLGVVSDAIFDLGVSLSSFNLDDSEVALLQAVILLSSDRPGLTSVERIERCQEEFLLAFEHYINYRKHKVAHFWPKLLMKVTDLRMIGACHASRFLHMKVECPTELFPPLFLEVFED
Chain of zebrafish Thyroid Hormone Receptor alpha (TRa), thraa (gene 30670) (Q98867 whole entry, looked up, the tested form may be a part): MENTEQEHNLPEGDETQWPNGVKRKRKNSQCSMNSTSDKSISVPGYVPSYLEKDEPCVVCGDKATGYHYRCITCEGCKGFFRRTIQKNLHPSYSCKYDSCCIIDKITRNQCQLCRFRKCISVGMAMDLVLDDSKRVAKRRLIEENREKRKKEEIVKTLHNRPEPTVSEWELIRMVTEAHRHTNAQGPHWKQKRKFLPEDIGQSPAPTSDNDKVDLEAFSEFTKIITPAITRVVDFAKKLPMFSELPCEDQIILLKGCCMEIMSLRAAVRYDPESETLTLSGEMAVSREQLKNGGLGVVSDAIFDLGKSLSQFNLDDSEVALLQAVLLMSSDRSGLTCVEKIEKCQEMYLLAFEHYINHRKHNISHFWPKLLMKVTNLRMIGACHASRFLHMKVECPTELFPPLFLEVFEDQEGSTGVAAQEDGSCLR
Chain of Peroxisome proliferator-activated receptor gamma (Homo sapiens) (P37231 whole entry, looked up, the tested form may be a part): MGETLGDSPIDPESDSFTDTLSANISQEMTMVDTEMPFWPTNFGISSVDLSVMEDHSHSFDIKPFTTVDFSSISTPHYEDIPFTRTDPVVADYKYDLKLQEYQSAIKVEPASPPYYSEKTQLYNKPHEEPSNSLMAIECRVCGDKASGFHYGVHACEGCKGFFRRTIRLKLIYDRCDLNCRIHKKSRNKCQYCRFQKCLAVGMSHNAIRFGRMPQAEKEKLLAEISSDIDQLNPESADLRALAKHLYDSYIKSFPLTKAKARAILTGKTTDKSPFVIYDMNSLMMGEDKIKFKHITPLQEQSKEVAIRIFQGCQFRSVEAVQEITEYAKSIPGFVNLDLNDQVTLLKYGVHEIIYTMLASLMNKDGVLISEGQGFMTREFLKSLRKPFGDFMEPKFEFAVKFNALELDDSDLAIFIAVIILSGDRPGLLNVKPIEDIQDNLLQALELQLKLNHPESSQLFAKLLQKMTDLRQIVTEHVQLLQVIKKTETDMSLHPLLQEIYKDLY
Chain of Estrogen receptor (Homo sapiens) (P03372 whole entry, looked up, the tested form may be a part): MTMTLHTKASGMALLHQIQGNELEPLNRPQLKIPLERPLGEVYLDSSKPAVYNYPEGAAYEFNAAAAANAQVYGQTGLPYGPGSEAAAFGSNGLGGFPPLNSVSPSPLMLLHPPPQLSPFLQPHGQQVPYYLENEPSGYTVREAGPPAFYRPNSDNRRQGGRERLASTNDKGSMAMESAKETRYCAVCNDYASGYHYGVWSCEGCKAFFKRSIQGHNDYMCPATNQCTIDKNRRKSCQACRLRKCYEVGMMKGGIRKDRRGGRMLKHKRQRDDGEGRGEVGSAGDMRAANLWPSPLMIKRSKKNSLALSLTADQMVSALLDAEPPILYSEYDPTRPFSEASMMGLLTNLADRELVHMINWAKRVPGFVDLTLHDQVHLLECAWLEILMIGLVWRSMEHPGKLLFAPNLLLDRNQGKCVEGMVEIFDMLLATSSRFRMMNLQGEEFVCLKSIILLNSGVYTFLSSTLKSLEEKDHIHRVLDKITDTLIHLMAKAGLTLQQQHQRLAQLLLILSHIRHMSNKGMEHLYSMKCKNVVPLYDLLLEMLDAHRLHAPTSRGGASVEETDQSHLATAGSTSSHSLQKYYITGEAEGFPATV

As to `Cc1cccc(N)c1N`, the result in test [1] and in test [2] was inactive.
In the case of `c1ccc2c(c1)-c1cccc3cccc-2c13`, in test [3], the AC50 is 21.6 µM (active). Moreover, the compound was classed as inactive in [3], in test [4], in [5], in [6], in [7] and in test [8]. Moreover, the call in test [9], in [10], in test [11], in test [12] and in test [13] was inactive.
Turning to `C=CCc1ccc2c(c1)OCO2`, the compound was classed as inactive in test [14], in [15], in test [16] and in test [17].
Turning to `CCCCC(CC)COC(=O)c1ccc(C(=O)OCC(CC)CCCC)c(C(=O)OCC(CC)CCCC)c1` (stereo unspecified), the call in [18], in test [3], in test [4], in test [19], in test [5] and in test [7] was inactive. Also, the compound was called inactive in [9], in [10], in test [11], in test [12] and in test [13]. In addition, the AC50 in test [19] was 100 µM (active).
For `ClC1=C(Cl)C2(Cl)C3C(Cl)C=CC3C1(Cl)C2(Cl)Cl` (stereo unspecified), the result in test [1] and in test [2] was inactive.
Take `Clc1ccc(C(c2ccc(Cl)cc2)C(Cl)Cl)cc1`: the AC50 in [20] was 9.28 µM (active); in test [19], 7.95 µM (active). In addition, the outcome in test [3], in test [4], in [5], in test [6], in [8] and in [13] was inactive. Moreover, the outcome in test [1] and in test [2] was inactive.
On to `CCNS(=O)(=O)C(F)(F)C(F)(F)C(F)(F)C(F)(F)C(F)(F)C(F)(F)C(F)(F)C(F)(F)F`, for which the result in [1] and in test [2] was inactive.
In the case of `ClC1=C(Cl)[C@]2(Cl)[C@H]3[C@H]([C@@H]4C=C[C@H]3C4)[C@@]1(Cl)C2(Cl)Cl`, the outcome in test [1] and in [2] was inactive.

(Values after PubChem BioAssay (EPA / NIEHS).)
